The text below walks through data of ChEMBL document CHEMBL3988442, “University of Dundee, Small-Polar-MMV Screening Library” (2021).

Molecules are shown by their SMILES. Out of some 48,000 compounds screened, about 13,000 (27%) showed an effect of 50% or more. The list shows a part of the results.

The assay deals with Wolbachia pipientis. Briefly: Anti-Wolbachia Cell-Based Screen. The format is functional. Details: scale not given: in the data most compounds retested in dose-response had high values. Conditions: 5 µM.
As for `Cc1cccc(C(=O)N2CCCC(c3nccn3Cc3cscn3)C2)n1` (configuration not stated), the “Percent Effect” value is on record as 13.18%.

With `CNC(=O)CCNC(=O)CCc1c(C)nc2cc(O)nn2c1C`, the “Percent Effect” value came to 99.53%.

`O=C1CC(c2ccc(F)cc2)Cc2[nH]c(=O)c(C(=O)O)cc21` (configuration not stated): the “Percent Effect” value is listed as -7.153%.

With `Cc1cnn(CCNC(C)c2nnc(-c3ccccc3)o2)c1` (configuration not stated), the “Percent Effect” value is -3.26%.

Turning to `CCS(=O)(=O)N1CCCC(n2nnn(-c3ccccc3)c2=O)C1` (configuration not stated), the “Percent Effect” value came to 133%.

Take `CN1CCc2c(NC(=O)NCc3ccccc3Cl)cccc21`: the “Percent Effect” value was -4.639%.

`O=C(O)C(F)(F)F.O=C(O)C(F)(F)F.O=C(O)C(F)(F)F.c1c[nH]c(CN2CCC3(CC2)COCCN(CCN2CCCC2)C3)c1`: the “Percent Effect” value is reported as -16.15%.

Regarding `CN1CCC(c2cccc(CCC(=O)NCC(N)=O)n2)CC1`, the “Percent Effect” value turned out to be 102.3%.

As for `CN(Cc1n[nH]c2c1CCCCC2)C(=O)c1cc(-c2cccn2C)n[nH]1`, the “Percent Effect” value worked out at 105.6%.

In the case of `Cc1nc(-c2ccccc2)c(C(=O)N2CCC3(CC(=O)NC3=O)C2)s1` (configuration not stated), the “Percent Effect” value was -0.3979%.

As for `CC(C)n1cc(CN2CCCN(C(=O)C3CCOC3)CC2)cn1` (configuration not stated), the “Percent Effect” value turned out to be 103.2%.

On to `CC(C)(C)OC(=O)N1CCN(C(=O)c2sccc2C2CC2)CC1`, for which the “Percent Effect” value is on record as -2.417%.

For the molecule `COCCN(Cc1ccc(F)cc1Cl)C(=O)c1cccc[n+]1[O-]`, the “Percent Effect” value is listed as -30.73%.

Consider `CCN(CC)[C@H]1C[C@@H](Cc2cc(CO)on2)C1(C)C`, for which the “Percent Effect” value is -1.281%.

On to `COC(=O)CNC(=O)c1nc(-c2ccccc2OC)c2cnccn12`, for which the “Percent Effect” value is on record as 100.8%.

Consider `Cc1cc(C(=O)O)ccc1NS(=O)(=O)c1c(C)nn(C(C)C)c1C`, for which the “Percent Effect” value is -9.87%.

With `Cc1nn(CCC#N)c(C)c1[C@@H]1C=C[C@@H](NCc2ccc(F)cc2)C1`, the “Percent Effect” value is -3.605%.

As to `COC1CCN(C(=O)Cn2nc(C)cc2C)CC1`, the “Percent Effect” value is -14.02%.

On to `COc1ncc(C(=O)N2CCC3(CC2)C(=O)Nc2ccccc23)cn1`, for which the “Percent Effect” value is -4.36%.

Consider `CCN(CCn1cccn1)Cc1nc(-c2cc(F)ccc2F)oc1C`, for which the “Percent Effect” value is listed as -20.47%.

Consider `Cn1ccc(CN2CCCC23CCN(Cc2cccc(F)c2)CC3)n1.O=C(O)C(F)(F)F.O=C(O)C(F)(F)F`, for which the “Percent Effect” value is recorded as 121.8%.

For `O=C(O)[C@]12CCCN(Cc3ccccn3)[C@@H]1CCN(c1cnccn1)C2`, the “Percent Effect” value worked out at -12.33%.

Consider `COCC1CC2(CCN(C(=O)c3cnc4ccccc4c3)CC2)CO1.O=C(O)C(F)(F)F` (configuration not stated), for which the “Percent Effect” value is 5.909%.

Turning to `CCN(C(=O)c1ccc2nnc(C3CCN(S(C)(=O)=O)C3)n2c1)C(C)C` (configuration not stated), the “Percent Effect” value is recorded as -8.044%.

As to `CNc1ccc(CC2CCCN(C(=O)c3cnc(C)nc3)C2)nn1` (configuration not stated), the “Percent Effect” value is reported as 2.499%.

`Cc1cc(C)cc(C(=O)NCCCNc2ncccn2)c1`: the “Percent Effect” value was -23.32%.

Take `Cc1noc([C@@H](C)NCc2cccc(Cl)c2)c1C(=O)O.Cl`: the “Percent Effect” value is -9.594%.

For the molecule `Cc1ccc(O)c(CN2CCc3nc(-c4cccnc4)nc(O)c3C2)c1`, the “Percent Effect” value amounted to 101.6%.

Consider `CCCc1nc(C)c(CN2CC3(CCOC3)CCC2=O)s1` (configuration not stated), for which the “Percent Effect” value is -4.631%.

For the molecule `O=C(NCc1ccccc1)NCC1CCN(Cc2ccsc2)CC1`, the “Percent Effect” value was 116.2%.

Turning to `Cc1ccc(C(=O)N(Cc2cccc(F)c2)C2CC2)c(=O)[nH]1`, the “Percent Effect” value amounted to -0.8552%.

Turning to `O=C(O)C1(Cc2ccccc2Cl)CCN(c2ncccc2F)CC1`, the “Percent Effect” value came out at -2.228%.

Turning to `O=S(=O)(NC1CCCN(c2ncccn2)C1)N1CCCCCC1` (configuration not stated), the “Percent Effect” value is recorded as -17.91%.

As for `COc1ccc2c(c1)C(NCCc1ccccn1)CCCO2` (configuration not stated), the “Percent Effect” value stood at 1.37%.

For `COc1c(CNC2CCc3c(Cl)cccc32)c(C)nn1C.Cl` (configuration not stated), the “Percent Effect” value was -6.251%.

`O=C(c1ncncc1Cl)N1CCN(c2ccc(Cl)cc2)CC1`: the “Percent Effect” value is on record as -23.14%.

In the case of `c1ccc(-c2nc(SCc3nnc(C4CC4)o3)n[nH]2)nc1`, the “Percent Effect” value is -8.457%.

`NC(=O)C1CCCN1Cc1ccccc1NC(=O)CC(F)(F)F` (configuration not stated): the “Percent Effect” value is -9.794%.

For the molecule `Cn1c(C2CCCN2C(=O)CN2CCCC2=O)nc2ccccc21` (configuration not stated), the “Percent Effect” value was 0.4362%.

Take `Cc1ccc(S(=O)(=O)N2Cc3c(CN(C)C)nn(C)c3C2)cc1`: the “Percent Effect” value amounted to -16.71%.

Consider `N#CCSCCCN1CCN(C(=O)c2ccc(Cl)cc2)CC1`, for which the “Percent Effect” value was 23.02%.

With `O=C(c1ccno1)N1CCC2(CC(=O)N(c3ccc4c(c3)OCO4)C2)C1` (configuration not stated), the “Percent Effect” value is -9.598%.

Take `Fc1cccnc1Oc1cc(F)c(CN2CCCC2)c(Cl)c1`: the “Percent Effect” value turned out to be 96.1%.

For `CN(C)c1ncc(-c2ccc(F)cc2)c(C2CNCCO2)n1.Cl` (configuration not stated), the “Percent Effect” value was 112.1%.

As to `O=C(c1cscn1)N1C[C@H](OCc2cccnc2)[C@H]2COC[C@H]21`, the “Percent Effect” value amounted to 102.7%.

For the molecule `O=C(Cc1ccsc1)N1CCCC(c2n[nH]c3nccnc23)C1` (configuration not stated), the “Percent Effect” value came out at -11.37%.

Regarding `Cc1ccc(CNC(=O)NC2CCCN(c3ncccn3)C2)n1C` (configuration not stated), the “Percent Effect” value was 7.079%.

For `Cc1cccc(Oc2ccccc2CNC(=O)C2CCNC(=O)C2)c1` (configuration not stated), the “Percent Effect” value was 104.5%.

As for `Oc1nc(C2CC2)nc2c1nnn2C1CCN(Cc2ccoc2)CC1`, the “Percent Effect” value was 197.8%.

As to `N#Cc1cccc(NS(=O)(=O)c2ccc(C(=O)O)cc2F)c1`, the “Percent Effect” value stood at 100.6%.

Consider `CCCN1CC2(CCN(C)CC2)CC1C(=O)NCc1cc(C)nn1C` (configuration not stated), for which the “Percent Effect” value is on record as 6.557%.

For the molecule `COc1ccc(CCn2ccnc2-c2cc3n(n2)CCCNC3)cc1`, the “Percent Effect” value was -17.25%.

Consider `O=C(Nc1cccs1)N(CCO)CCOCC(F)(F)F`, for which the “Percent Effect” value is listed as 5.099%.

For `Cc1n[nH]c(C2CN(Cc3nnc(C4CC4)n3C)CCO2)n1` (configuration not stated), the “Percent Effect” value is given as 1.096%.

Consider `Cc1nnc([C@@H]2CC[C@@H]3[C@@H](CCN3CC3CCOCC3)O2)o1`, for which the “Percent Effect” value is reported as 8.23%.

With `CCCN1CC2(CCN(C)CC2)CC1C(=O)NCCn1cccn1` (configuration not stated), the “Percent Effect” value is on record as 6.399%.

`CN1CCC(NC(=O)NCc2csc(Br)c2)CC1`: the “Percent Effect” value was -1.868%.

As for `COc1c(CNC2CCCN(c3ncccn3)C2)c(C(C)C)nn1C` (configuration not stated), the “Percent Effect” value was determined as 105%.

With `Cc1ccoc1C(=O)NCC(Cc1ccc(F)cc1)C(N)=O` (configuration not stated), the “Percent Effect” value is on record as 7.737%.

As to `FC(F)(F)Cn1ccnc1CNCCn1cccn1`, the “Percent Effect” value is -10.84%.

Take `Cc1noc(C)c1-c1cccc(CC2CCN(C(=O)CCC(=O)O)C2)n1` (configuration not stated): the “Percent Effect” value is recorded as 2.064%.

Regarding `O=C(NCCn1ccnc1)c1csc2c1CCCC2`, the “Percent Effect” value was 1.844%.

On to `Cc1ccoc1C(=O)N1CC[C@H]2[C@@H]1CCC(=O)N2c1cccnc1.O=C(O)C(F)(F)F`, for which the “Percent Effect” value is -7.796%.

For the molecule `Cc1occc1C(=O)N1CCOC2(CCCC2)C1`, the “Percent Effect” value is recorded as 0.5411%.

Turning to `CC(=O)Nc1ccc2c(c1)C1(CCOCC1)C(=O)N2c1ccsc1`, the “Percent Effect” value is reported as 7.168%.

Consider `CCn1cc(C(=O)NC2CCN(S(C)(=O)=O)CC2)c2ccccc21`, for which the “Percent Effect” value was -0.7206%.

Consider `O=C(O)C(F)(F)F.O=C(c1ccncc1)N1CCCn2nnc(COCCO)c2C1`, for which the “Percent Effect” value is listed as 26.37%.
